IMPase inh: qHTS Assay for Identifying the Cell-Membrane Permeable IMPase Inhibitors. 120,000 tested, under 10 active. inhibition (IP1 accumulation), % at 46.1 µM. Inositol monophosphatase 1 (Rattus norvegicus), P97697. CHO-M1 cells, IP1 accumulation, HTRF TR-FRET ratio; active means well fitted curve in the direction sought with a large enough effect in the signal ratio, not every such curve was filed as active; inconclusive means small, poorly fitted or top-dose-only effect, or a change in a side signal; inactive means no such curve, though single readings can be large or run the other way; the % refers to the signal ratio;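 further: cells stimulated with carbachol in lithium chloride buffer; plate controls were DMSO basal wells for no effect and reference inhibitor wells for full effect; higher means more IMPase inhibition seen as more IP1 and lower FRET ratio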
Target sequence (P97697 whole entry, looked up): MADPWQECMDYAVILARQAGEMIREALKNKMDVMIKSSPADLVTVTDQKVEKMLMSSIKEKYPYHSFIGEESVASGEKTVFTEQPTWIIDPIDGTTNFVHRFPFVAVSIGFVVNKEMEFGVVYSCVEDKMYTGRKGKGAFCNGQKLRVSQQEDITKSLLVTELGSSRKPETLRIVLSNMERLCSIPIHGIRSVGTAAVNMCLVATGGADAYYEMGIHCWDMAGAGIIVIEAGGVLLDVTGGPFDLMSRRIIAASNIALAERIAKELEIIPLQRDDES
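Elevated IP1 in lysates lowers TR-FRET signal (665/620 ratio and 620 channel reported). Cells were CHO-M1, given carbachol (50 uM as added) plus 50mM LiCl, pH 7.4, 30 min, 37C; compounds titrated up to 46 uM; AC50 by Hill equation.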
ALOX12 inhib: qHTS Assay for Inhibitors of 12-hLO (12-human lipoxygenase); purified 12-hLO, xylenol orange hydroperoxide absorbance; Potency, µM (doses to about 57.1 µM), for inactives: top-dose activity change, negative = inhibition, hits mostly inhibitors; Polyunsaturated fatty acid lipoxygenase ALOX12 (Homo sapiens), P18054; 150,000 compounds, 0.12% hits; AID 1452, 2008; further: potency means the concentration at half of the fitted maximal effect; nearly all actives have a fitted effect of over 55% in size
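Purified human 12hLO (150 nM final) was preincubated with compounds for 15 min at room temperature in 25 mM Hepes pH 7.0, 0.01% Triton X-100, then reacted with 40 uM arachidonic acid for 30 min. Hydroperoxide was detected with ferrous iron/xylenol orange.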
15-hLO-2 inh: qHTS Assay for Inhibitors of 15-hLO-2 (15-human lipoxygenase 2) | Polyunsaturated fatty acid lipoxygenase ALOX15B (Homo sapiens), O15296 | purified 15hLO-2, xylenol orange hydroperoxide absorbance | Potency, µM (doses to about 57.1 µM), inactives show top-dose activity change, negative = inhibition, actives largely listed as inhibitors | 110,000 compounds, 0.56% hits; further: potency means the concentration at half of the fitted maximal effect; nearly all actives have a fitted effect of over 60% in size
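Enzyme 50 nM, AA 45 uM, 25 mM Hepes pH 7.5 + 0.01% Triton X-100; cpd preinc 15 min RT, rxn 90 min RT; stop/detect with 200 uM XO + 300 uM Fe(II) in 50 mM H2SO4, 30 min; A573/A405.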
PNC assembly inh: High Content Assay for Compounds that inhibit the Assembly of the Perinucleolar Compartment | PC3M PTB-GFP, PNC prevalence imaging, 16 h; active compounds read low | activity change (PNC), negative = inhibition, % at 10 µM | 140,000 compounds, 3.1% hits | AID 2417, 2010;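 active means readout at or below -70, meaning at least 70% loss of cells showing the perinucleolar compartment, a nuclear body marking cancer cells; inconclusive means readout between -30 and a set limit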;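 further: plate controls were DMSO wells for no effect and camptothecin positive control wells for full effect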
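PC3M cells stably expressing PTB-GFP, 750–1000 cells/well, treated 16 h at 37 °C with compound (23 nl of library stock), in duplicate. After paraformaldehyde fixation and Hoechst stain, imaged at 20x; PNC prevalence scored by image analysis.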
An asterisk follows results filed as active; ? = inconclusive; nt = not tested or not shown; [ ] = remark or other dose. Hits are enriched below; roughly 3% of the tested compounds scored in any of these assays. Unless noted, the call rests on the fitted dose curve; in most records, active means well fitted curve in the direction sought with a large enough effect; inconclusive means small, poorly fitted or top-dose-only effect, or another doubt; inactive means no such curve, though single readings can be large; an effect the other way counts as inactive or inconclusive. Unless noted, on the % scale 0 is the no-effect control and ±100 the full control effect.

SMILES	IMPase inh	ALOX12 inhib	15-hLO-2 inh	PNC assembly inh
O=C(c1cc(Cl)ccc1[N+](=O)[O-])N1CCc2ccccc2C1	nt	-2%	nt	?
Cc1cc(C(F)(F)F)n2nc(C(=O)O)c(Cl)c2n1	-6	5%	9%	-90*
Nc1ncnc2c1nc(Sc1ccc(Cl)cc1)n2[C@@H]1O[C@H]2COP(=O)(O)O[C@@H]2[C@H]1O	?	-4%	1%	nt
COCCn1c(=O)c(-c2ccc(Cl)cc2)nc2cnc(N3CCNCC3)nc21	nt	nt	23%	nt
Cc1ccc(-c2cn(-c3ccccc3)c(SCC(=O)NC3CCS(=O)(=O)C3)n2)cc1C (configuration not stated)	nt	-3%	nt	-83*
CSc1c(CC(=O)Nc2ccccc2C(F)(F)F)n(Cc2ccccc2)c2ccccc12	nt	0%	nt	-106*
Cc1ccc(C(=O)Nc2cccc(-c3cnc4ccccc4n3)c2)cc1	5	-3%	-9%	50
CCOc1ccc(C2OC(=O)Cc3cc(OC)c(OC)cc32)cc1 (configuration not stated)	4	5%	36%	97
O=C(c1ccccc1)c1c[nH]cc1-c1ccccc1	6	2%	nt	-100*
Cc1cccc(NS(=O)(=O)c2cc(C(=O)O)ccc2Cl)c1	nt	3%	nt	nt
C[C@H]1Cc2c(-c3ccccc3)nc3c(c2CO1)CN(C(=O)c1cccnc1)CC3	nt	2%[11.4 µM]	nt	nt
COc1ccc(Cn2nnnc2C(c2ccncc2)N2CCOCC2)cc1 (configuration not stated)	-3	-2%	-20%	-99*
CCCCc1nc2c(c3c1C[C@H](C)OC3)CN(C(=O)C1CC1)CC2	nt	1%[11.4 µM]	nt	nt
CC1=C(C)C[C@@]23CCCN2C(=O)CCC[C@H]3C1	nt	3%[0.00818 µM]	-3%[0.0915 µM]	nt
COc1ccc(-n2nc3cc(C)c(N)c(Br)c3n2)cc1	-4	25µM*	10µM*	?
Cc1nnc(NC(=O)CSc2nnc(Cc3cccn3C)n2C)s1	12	-3%	-1%	-95*
Cc1cccc(COCC(Cc2ccccc2)N2CCN(C(=O)c3ccc(C(F)(F)F)cc3)CCC2=O)c1 (configuration not stated)	nt	-4%	nt	-80*
FC(F)Oc1ccc(-c2csc(Cc3nnc4n3CCCCC4)n2)cc1	-7	4%	nt	-100*
CCOC(=O)c1c(C)[nH]c(C(=O)N/N=C/c2ccc(Br)cc2)c1C	0	1%	nt	-113*
COc1ccc2cc(/C=N/NC(=O)c3c(Cl)cnn3C)c(Cl)nc2c1	nt	2%	nt	-86*
CC1(C)CC(NC(=O)c2ccccc2Cl)CC(C)(C)N1	7	-5%	7%	21
CCC1CCCCN1Cc1ccc(OC)c(C)c1C (configuration not stated)	0	-4%	-1%	-22
Cc1ccccc1C(=O)NC(=S)NCCc1ccccc1	nt	?	nt	-9
CC(=O)c1cccc(NC(=O)NC2CC3CCCC(C2)N3CC(C)C)c1 (configuration not stated)	-5	8%	nt	-100*
COc1ccc(NC(=O)c2ccc(-c3ccccc3C(F)(F)F)o2)cc1	nt	-6%	nt	-100*
SMILES	IMPase inh	ALOX12 inhib	15-hLO-2 inh	PNC assembly inh
CCNc1ncc2ncc(=O)n(Cc3cccs3)c2n1	nt	nt	3%	nt
C/C(=N\NC(=S)NCCc1ccccc1)c1cccs1	nt	4µM*	nt	5
COc1cc(CN2CCN(c3cccc(Cl)c3)CC2)cc(OC)c1OC	2	-14%	nt	?
O=C(O)[C@H]([C@H]1NCCS1)N1C(=O)c2ccccc2C1=O	nt	0%[11.4 µM]	2%[11.4 µM]	nt
Cc1cc(Cl)c(OCCN2C(=O)NC(C)(C)C2=O)c(Br)c1	4	-1%	6%	-5
Cc1ccc(S(=O)(=O)NNC(=O)c2sc3nc(C)cc(C)c3c2-n2cccc2)cc1	-1[1.84 µM]	-16%	8%[11.4 µM]	-90*
Cc1ccccc1Cn1nc(C)c(NC(=O)/C=C/c2cnn(C)c2)c1C	nt	-1%	nt	-114*
Cc1ccc(N2C(=O)c3cccc4c(N5CCN(C)CC5)ccc(c34)C2=O)c2cccnc12	5	-1%	0%	-83*
CCO	nt	3%	-2%	nt
COc1ccc(S(=O)(=O)N(CCc2ccccc2)CC(=O)NCc2ccccc2)cc1OC	-8	nt	nt	nt
COc1ccc(/C=C2\C(=O)N(c3c(Cl)cc(Cl)cc3Cl)N=C2NC(=O)c2cccc([N+](=O)[O-])c2)cc1	nt	4%	nt	18
CCOc1cc(CNc2ccc3c(c2)OCCO3)cc(Br)c1OCC	2	-16%	-10%	-83*

Bioassay records: PubChem BioAssay, National Center for Advancing Translational Sciences (NCATS)
